Rows were chosen to be rich in hits. Some 0.98% of all compounds tested hit in one or more screens of this group.
Candida biofilm = kills Candida albicans biofilms | inhibition, % at 6 µM | C. albicans biofilm + clotrimazole, Alamar Blue | AID 834 | 85,000 tested, 0.14% active;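 active means inhibition above 20%; inactive means inhibition below 20%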;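 further: preformed 24 hr biofilms exposed to compound for 48 hr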
MRP-1 activ = activators of MRP-1; 140,000 tested, 0.61% active; H69AR cells + doxorubicin, viability rescue, CellTiter-Glo; viability increase, % at 10 µM;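 active means viability gain under doxorubicin at or above a set limit, the compound median plus 3 SD, cut at about 4.7% in these data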;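 further: MRP-1 overexpressing cells given doxorubicin 25 µM after compound pretreatment; 18-22 h compound pretreatment then 72 h with doxorubicin before readout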
SDO1 yeast rescue = compounds rescuing growth of sdo1-depleted yeast, bone marrow failure model; S. cerevisiae sdo1-depleted JHY4D growth rescue, OD600 30 h; active compounds read high; pdr5 snq2 efflux-pump mutant strain; z-score at 10 µM; 140,000 tested, 0.21% active; AID 817;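 active means z-score above 3 at both the 24 hr and the 30 hr optical density reads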
MRP reversal = compounds reversing MRP-mediated drug resistance; H69AR cells + 2 uM doxorubicin, CellTiter-Glo, 72 h; differential viability (reversal), % at 10 µM; 85,000 tested, 0.04% active;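 active means viability drop by adding the cancer drug above about 55%, with treated viability meeting a 40% cutoff, limit read from the data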;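 further: larger differential means the compound sensitizes cells more to doxorubicin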
sdo1 rescue conf = confirmation of growth rescue in SDO1-depleted yeast, bone marrow failure. OD recovery (no concentration beside the values). S. cerevisiae JHY4D (SDO1-depleted) growth rescue, OD600, 30 h; active compounds read high; efflux-deficient strain, SNQ2 and PDR5 mutated. shares compounds with SDO1 yeast rescue. AID 949. 440 tested, 44% active;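 active means yeast growth recovered at 30 hours, either rising with dose fitted slope above 0.001 or with average optical density gain above 0.07, some results past the limit were not filed as active; inactive means growth falling with dose or no effect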
Of the large screens only hits and unclear results are named; the others gave an inactive call (follow-up assays come after a bar, where shown).

COc1ccccc1CN1CCN(C(=O)COc2ccccc2)CC1	none
CCN(CC)S(=O)(=O)c1ccc(NN=C(C#N)C#N)cc1	MRP-1 activ 5.6 (no result: Candida biofilm, MRP reversal)
COc1ccccc1/C=N/N=C(/N)N[N+](=O)[O-]	Candida biofilm 44
CCOP(=O)(C(NC(=O)c1ccccc1Cl)=C(Cl)Cl)c1ccccc1 (stereo not given)	Candida biofilm 69
CN(C)c1ccc(NC(=O)CN2C(=O)CN=C(c3ccccc3)c3cc(Cl)ccc32)cc1	MRP-1 activ 6.8
N/C(=N\N=C\c1ccc(O)cc1O)N[N+](=O)[O-]	none
Cc1ccc(N2C(=O)NC(=O)/C(=C\c3ccsc3)C2=O)cc1C	MRP-1 activ 5.5 (no result: Candida biofilm, MRP reversal)
Cc1ccc(NC(=O)CN2C(=O)CN=C(c3ccccc3)c3cc(Cl)ccc32)cc1	none
O=C(c1cccn2c(=O)c3cc(Br)ccc3nc12)N1CCC2(CC1)OCCO2	MRP-1 activ 4.8
CCOC(=O)c1cc(CC)sc1/N=C/c1c(O)[nH]c(=S)[nH]c1=O	SDO1 yeast rescue 14 (no result: Candida biofilm, MRP reversal) | sdo1 rescue conf inactive
Oc1c(Br)cc(Br)cc1Oc1ccc(Br)cc1Br	none (no result: Candida biofilm, MRP reversal)
COc1ccc(N2C(=O)CC(N3CCC(n4c(=O)[nH]c5ccccc54)CC3)C2=O)cc1 (stereo not given)	MRP-1 activ 5.5
O=C1/C(=C\c2cc3c(cc2Br)OCO3)N2CCC1CC2	none (no result: Candida biofilm, MRP reversal)
CCCC(=O)NC(Oc1ccccc1Cl)C(Cl)(Cl)Cl (stereo not given)	none (no result: Candida biofilm, MRP reversal)
CNC(=O)OCCc1n(C)cc[n+]1C	none (no result: Candida biofilm, MRP reversal)
COc1cc(/C=C(/C)[N+](=O)[O-])ccc1OCc1ccccc1Cl	none (no result: Candida biofilm, MRP reversal)
O=C(COc1ccc(Cl)cc1)N1CCN(Cc2ccccc2)CC1	MRP-1 activ 6.5
O=[N+]([O-])c1ccc(C2C3C(c4ccccc4)=NC4(CCCC4)N32)cc1 (stereo not given)	none (no result: Candida biofilm, MRP reversal)

Bioassay records: PubChem, several laboratories
